From PubChem BioAssay (NCI) come the findings set out here.

About 79,000 compounds went through this panel and 15% of them were active in at least one assay; those are over-represented in the sample as a whole. A number with no mark means an inactive call. Rule as the data show it: active = growth inhibition above about 70%; inactive = the rest.

The assay in a line: NCI Yeast Anticancer Drug Screen. Data for the sgs1 mgt1 strain (AID 161).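 Also: 0% = growth of cultures given vehicle only.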 The settings on record: S. cerevisiae sgs1 mgt1 strain, at 50.0 µM, stronger effect = higher value. The essentials: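 Genetically altered yeast, compound exposure, growth inhibition relative to vehicle.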
Take `CCOc1ccc(NC(=O)C(=O)CC(=O)C2=C(C)Nc3ccccc3S2)cc1`: the growth inhibition is 12.5%. The value for `CC(C)[C@@H](C)[C@@]1(C)C[C@@H]1[C@@H](C)[C@H]1CC[C@@H]([C@@H]2CC=C3C[C@@H](O)CC[C@]3(C)C2=O)[C@]1(C)CCO` was 19.3%; that for `COc1cc(C(=O)CCCC(=O)O)cc(OC)c1OC` was 19.6%; that for `CCC(C)(O)CCc1ccccc1` (stereo not drawn) was -64.2%. Take `Cc1cc(Cl)c(Cl)cc1NC(=O)c1c(Br)c(Br)c(Br)c(Br)c1C(=O)O`: the growth inhibition was 8%. The result for `CC1CC=CCC1COB(OCC1CC=CCC1C)OCC1CC=CCC1C` (stereo not drawn) reads 29.1%; that for `COc1cc(C=O)c(-c2c(C=O)ccc3c2OCO3)c(OC)c1OC`, 30.2%; that for `CC(C)C1C(=O)CCCC1=O`, -5.5%. The value for `O=C(O)C[C@H]1CCCCC12CCOC2=O` (stereo partly drawn) was -0.7%; that for `O=C1NC(C(=O)O)CC1O` (stereo not drawn) was 5.05%. The value for `O=C1NCC2Cc3ccccc3C(c3ccccc3)=C12` (stereo not drawn) was 5.6%. Regarding `CCCCNc1cccc2ccccc12`, the growth inhibition is -10.2%. The value for `O=C1NC(N2CCCC(CO)C2)=N/C1=C\c1cccs1` (stereo not drawn) was -3.4%; that for `COc1ccc2c(c1)[n+]([O-])c(/C(C)=N/NC(N)=S)c(C)[n+]2[O-]` was 41.6%. The value for `C[C@@H](O)c1nc(C(N)=O)cs1` was 15.3%; that for `CCOC(=O)C1SCCC1(C)O` (stereo not drawn) was 16.6%. The value for `COc1ccc(C)cc1NS(=O)(=O)c1ccccc1` was -8.2%. In the case of `O=C1CC[C@@H](C(=O)Nc2cccc3ccccc23)N1`, the growth inhibition is 8.5%.
